The text below walks through data of PubChem BioAssay.

The source made the active and inactive calls. Unless noted, how the calls were made is not given here.

Assay [1] in a line: compound effects on lung adenocarcinoma cell viability – A549, calcein-AM fluorescence, 48 h, basal, profiling panel (AID 1162). Further: test concentration not given here. Conditions: higher = more signal.
Assay [2] in a line: compound effects on differentiated 3T3-L1 adipocyte viability – cell-based, 3T3-L1 adipocytes, calcein-AM fluorescence, 48 h, basal, profiling panel (AID 1163). Further: test concentration not given here. Conditions: 3T3-L1 adipocytes viability, higher = more signal.
Assay [3] is described as follows: compound effects on hepatocellular carcinoma cell viability – HepG2, calcein-AM fluorescence, 48 h, basal, profiling panel (AID 1164). Further: test concentration not given here. Conditions: higher = more signal.
The nature of assay [4]: compound effects on multiple myeloma cell viability – MM1S, calcein-AM fluorescence, 48 h, basal, profiling panel (AID 1165). Further: test concentration not given here. Conditions: higher = more signal.
Assay [5] can be described thus: calcein-AM signal in unstimulated myeloma cells – cell-based, calcein-AM fluorescence, 48 h, PK04 Diversity Set, profiling panel (AID 1166).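 Further: cells grown under basal conditions without added stimulus; test concentration not given here.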 To be noted: RPMI8226 myeloma viability, higher = more signal.
A short description of assay [6]: JC-1 mitochondrial signal, unstimulated HepG2 cells – cell-based, JC-1 fluorescence, 24 h, 100 nL compound, profiling panel (AID 1167). Further: test concentration not given here. Conditions: HepG2 mitochondrial potential, higher = more signal.
The nature of assay [7]: JC-1 mitochondrial signal, unstimulated adipocytes – cell-based, JC-1 fluorescence, 3T3-L1 adipocytes, 24 h, 100 nL compound, profiling panel (AID 1168). Further: test concentration not given here. To be noted: JC-1 mitochondrial fluorescence, higher = more signal, called active from +8 up or from −8 down.
The nature of assay [8]: JC-1 mitochondrial signal, unstimulated myeloma cells – cell-based, JC-1 fluorescence, RPMI8226, 24 h, 100 nL compound, profiling panel (AID 1169). Further: test concentration not given here. Conditions: JC-1 mitochondrial potential fluorescence, higher = more signal.
The nature of assay [9]: JC-1 mitochondrial signal, unstimulated MM1S myeloma – cell-based, JC-1 fluorescence, 24 h, 100 nL compound, profiling panel (AID 1170). Further: test concentration not given here. To be noted: MM1S mitochondrial potential, higher = more signal.
Assay [10] in a line: resazurin metabolic signal in A549 cells – cell-based, resazurin fluorescence, 24 h, PK04 Diversity Set, profiling panel (AID 1171). Further: test concentration not given here. To be noted: A549 viability, higher = more signal, called active from +8 up or from −8 down.
Assay [11] can be described thus: resazurin metabolic signal in HepG2 cells – cell-based, resazurin fluorescence, 24 h, PK04 Diversity Set, profiling panel (AID 1172). Further: test concentration not given here. To be noted: HepG2 viability, higher = more signal. On the technique in general: Resazurin is reduced to fluorescent resorufin, in cell work by metabolically active cells.
A short description of assay [12]: budding yeast growth changes without added modifier – OD600, strain BY4716, 24 h, basal condition, primary screen (AID 1173). Conditions: S. cerevisiae BY4716 growth, OD600, 24 h; higher = more signal, called active from +8 up or from −8 down.
The nature of assay [13]: viability profiling in MM1S myeloma cells – cell-based, resazurin fluorescence, basal, 24 h, PK04 Diversity Set, profiling panel (AID 1174). Further: test concentration not given here. To be noted: higher = more signal, called active from +8 up or from −8 down.
In assay [14] the target is Dihydroorotate dehydrogenase (quinone), mitochondrial (Plasmodium falciparum (isolate 3D7)) (UniProt Q08210). Description: inhibition of P. falciparum DHODH – biochemical, C-terminal His tag, absorbance 600 nm, primary screen (AID 1175).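 Further: recombinant parasite enzyme with a five histidine tag at its C terminus; test concentration not given here.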 To be noted: PfDHODH enzyme, DCIP absorbance 600 nm; higher = more signal, called active from +8 up or from −8 down.
The nature of assay [15]: inhibition of PAO1 biofilm formation – strain PAO1, LB-PBS medium, absorbance 600 nm, primary screen (AID 1176). Further: test concentration not given here. To be noted: P. aeruginosa PAO1 growth/biofilm, A600, 12 h; higher = more signal.
Assay [16] in a line: growth modulation of vineyard yeast isolate – strain RM11-1a, OD600, basal, 24 h, primary screen (AID 1177).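 Further: cultures grown under basal conditions with no added stressor; test concentration not given here.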 To be noted: S. cerevisiae RM11-1a growth, OD600, 24 h; higher = more signal, called active from +8 up or from −8 down.
The nature of assay [17]: growth of efflux-deficient E. coli DRC39 – strain DRC39, OD650, 24 h, E. coli filamentation inducers, primary screen (AID 1178).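 Further: growth measured as culture turbidity by optical density at 650 nm; test concentration not given here.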 Conditions: E. coli DRC39 acrAB, higher = more signal, called active from +8 up or from −8 down.
The nature of assay [18]: growth of efflux-deficient E. coli DRC39 – strain DRC39, OD650, 48 h, E. coli filamentation inducers, primary screen (AID 1179).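 Further: screen aims at cell division blockers that make cells filament.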 To be noted: E. coli DRC39 delta-acrAB growth, higher = more signal, called active from +8 up or from −8 down.
The nature of assay [19]: viability profiling in RPMI8226 myeloma cells – cell-based, resazurin fluorescence, basal, 24 h, PK04 Diversity Set, profiling panel (AID 1180).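 Further: RPMI8826 multiple myeloma cell line at 5000 cells per well; test concentration not given here.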 Conditions: higher = more signal.
Assay [20] has as its target E3 ubiquitin-protein ligase XIAP (Homo sapiens) (UniProt P98170). Briefly: small molecules binding XIAP protein – biophysical, small-molecule microarray, fluorescence 635 nm, primary screen (AID 1181).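 Further: score merges 667 nm emission and signal to noise over triplicate slides.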 To be noted: higher = more signal.

Dihydroorotate dehydrogenase (quinone), mitochondrial (Plasmodium falciparum (isolate 3D7)), sequence (Q08210 whole entry, looked up): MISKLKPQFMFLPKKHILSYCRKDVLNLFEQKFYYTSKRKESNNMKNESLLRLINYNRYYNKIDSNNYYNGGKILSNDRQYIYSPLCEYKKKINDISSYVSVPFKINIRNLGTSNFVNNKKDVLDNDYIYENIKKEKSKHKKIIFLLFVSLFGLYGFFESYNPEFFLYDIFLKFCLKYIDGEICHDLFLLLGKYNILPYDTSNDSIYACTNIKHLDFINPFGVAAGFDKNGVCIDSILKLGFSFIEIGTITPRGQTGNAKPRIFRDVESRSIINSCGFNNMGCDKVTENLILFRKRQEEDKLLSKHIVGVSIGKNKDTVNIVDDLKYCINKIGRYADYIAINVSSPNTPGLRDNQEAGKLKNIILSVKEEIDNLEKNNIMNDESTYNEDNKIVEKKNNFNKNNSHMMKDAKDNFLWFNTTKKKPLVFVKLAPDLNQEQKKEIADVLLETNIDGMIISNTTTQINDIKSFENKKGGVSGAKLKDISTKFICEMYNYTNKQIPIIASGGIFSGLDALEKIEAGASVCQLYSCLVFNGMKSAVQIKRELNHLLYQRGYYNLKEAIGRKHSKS
E3 ubiquitin-protein ligase XIAP (Homo sapiens), sequence (P98170 whole entry, looked up): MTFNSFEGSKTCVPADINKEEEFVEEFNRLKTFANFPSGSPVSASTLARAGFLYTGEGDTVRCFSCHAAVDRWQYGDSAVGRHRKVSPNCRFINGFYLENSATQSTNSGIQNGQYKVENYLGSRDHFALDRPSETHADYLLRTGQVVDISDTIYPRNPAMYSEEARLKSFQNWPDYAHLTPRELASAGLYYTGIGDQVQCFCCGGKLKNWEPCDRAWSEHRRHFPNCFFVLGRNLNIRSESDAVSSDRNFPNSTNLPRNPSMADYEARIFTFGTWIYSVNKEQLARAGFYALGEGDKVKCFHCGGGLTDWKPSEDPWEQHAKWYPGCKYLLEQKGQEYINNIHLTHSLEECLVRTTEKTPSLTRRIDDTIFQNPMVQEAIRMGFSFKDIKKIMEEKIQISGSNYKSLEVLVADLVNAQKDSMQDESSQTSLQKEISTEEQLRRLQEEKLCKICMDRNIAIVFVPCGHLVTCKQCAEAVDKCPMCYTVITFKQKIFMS

On to `C=CCOC(=O)[C@@H]1[C@H]2C(=O)O[C@H](c3ccccc3)[C@H](c3ccccc3)N2[C@H](c2ccc(OCCOC(=O)[C@@H]3C[C@@H]4C(=O)N[C@@H](Cc5ccccc5)C(=O)N4[C@@H]3c3cccc(OCCO)c3)cc2)[C@@]12C(=O)Nc1ccc(I)cc12`, for which the z-score in assay [1] was -1.15; in assay [2], 0.185; in [3] it was -0.0074; in assay [4], 0.359; in assay [5], -1.1; in [6] it was -1.57. In addition, the z-score in assay [7] was 0.235 (inactive); in assay [8] it was -0.505; in assay [9], -1.14; in assay [10], 0.789 (inactive); in assay [11], 0.134; in [12], 1.94 (inactive). The z-score in assay [13] was 0.375 (inactive); in assay [15], 2.17 (inactive); in [16], 2.94 (inactive); in assay [17], 0.421 (inactive); in [18], -0.463 (inactive); in assay [19], 0.318. The composite z-score in assay [14] is -0.0168 (inactive); in assay [20] it was 0.434.

`C=C(COC)C(=O)CC[C@@H](OC(=O)c1cccnc1)c1ccc(CO)o1`: the z-score in [1] is 0.408; in assay [2], -0.615; in assay [3], 0.0726; in [4], -0.193; in assay [5], -0.205; in assay [6], -0.178. Also, the z-score is -0.294 (inactive) in assay [7]; 0.0598 in [8]; 0.627 in assay [9]; 0.709 (inactive) in [10]; 0.114 in assay [11]; -0.0873 (inactive) in assay [12]. Also, the z-score in assay [13] is 0.78 (inactive); in assay [15], 0.649 (inactive); in [16] it was -0.318 (inactive); in [17], 0.831 (inactive); in [18], 0.555 (inactive); in assay [19] it was 0.807. In addition, the composite z-score in [14] was -0.604 (inactive); in assay [20], -0.0802.

Regarding `O=C1O[C@@H](c2ccccc2)[C@@H](c2ccccc2)N2[C@@H](c3ccc(O)cc3)[C@]3(C(=O)Nc4ccc(C#CC5=CCCCC5)cc43)[C@@H](C(=O)O)[C@H]12`, the z-score in assay [1] is 1.09; in [2], 0.369; in assay [3] it was 1.2; in [4] it was -0.294; in assay [5], -0.412; in assay [6], -0.956. The z-score was 0.619 (inactive) in assay [7]; -0.177 in assay [8]; 1.04 in [9]; 1.86 (inactive) in assay [10]; 1.46 in [11]; -4.6 (inactive) in [12]. The z-score in [13] is 1.23 (inactive); in assay [15], 2.85 (inactive); in assay [16] it was -2.61 (inactive); in assay [17], 0.661 (inactive); in assay [18] it was 1.32 (inactive); in assay [19] it was 1.02. For the same compound, the composite z-score was -2.56 (inactive) in assay [14] and 0.332 in assay [20].

As for `COC(=O)C[C@@H]1C[C@H](C)[C@]2(O1)C(=O)N(Cc1ccccc1)c1ccc(NC(C)=O)cc12`, the z-score is -0.0958 in assay [1]; 0.663 in assay [2]; -0.258 in assay [3]; 0.186 in assay [4]; -0.804 in assay [5]; -0.0913 in assay [6]. The z-score in [7] is -0.551 (inactive); in assay [8], -0.183; in assay [9] it was 0.229; in assay [10], -0.982 (inactive); in [11] it was -0.873; in assay [12] it was -1.15 (inactive). Besides, the z-score in assay [13] was -1.19 (inactive); in assay [15], -0.0582 (inactive); in assay [16] it was 0.0057 (inactive); in assay [17] it was -0.768 (inactive); in assay [18], -1.33 (inactive); in assay [19] it was -0.888. Besides, the composite z-score in assay [14] is 0.281 (inactive); in [20], 0.123.

For `[N-]=[N+]=Nc1ccccc1[C@@H]1OC(c2ccc(OCCCO)cc2)=N[C@]1(CCS(=O)(=O)c1ccccc1)C(=O)N1CCOCC1`, the z-score is 1.53 in [1]; 0.293 in assay [2]; 1.33 in [3]; 0.0503 in [4]; -0.908 in assay [5]; 0.431 in [6]. The z-score in assay [7] is 0.406 (inactive); in [8], -0.746; in [9] it was -0.799; in [10], -0.549 (inactive); in assay [11] it was -0.167; in [12], 0.907 (inactive). Also, the z-score in assay [13] was -0.638 (inactive); in [15] it was 0.507 (inactive); in assay [16], 1.9 (inactive); in assay [17] it was -0.311 (inactive); in [18], 0.0945 (inactive); in assay [19], -1.19. Also, the figures for the composite z-score in assay [14] and in [20] were 1.56 (inactive) and 0.182, respectively.

On to `C=CCC(OC(C)=O)[C@@H]1[C@@H](N(Cc2cccc3ccccc23)C(=O)c2cccc3ccccc23)c2cc(OCCCO)ccc2N1C(=O)c1ccc2ccccc2n1` (stereo not given in full), for which the z-score was -0.7 in assay [1]; 0.161 in assay [2]; -0.571 in assay [3]; -0.399 in assay [4]; -0.128 in [5]; 0.978 in assay [6]. The z-score in assay [7] was -1.2 (inactive); in assay [8] it was -0.133; in assay [9], 0.248; in assay [10], 0.0076 (inactive); in assay [11], -0.0111; in assay [12] it was -0.337 (inactive). Also, the z-score in [13] was -0.388 (inactive); in [15], -0.334 (inactive); in [16], -0.929 (inactive); in assay [17], 0.854 (inactive); in assay [18] it was 0.424 (inactive); in assay [19] it was -0.0685. Besides, the composite z-score in assay [14] was -0.747 (inactive); in [20], -0.124.

`COCCCNC(=O)[C@@]1(C)c2ccccc2C(=O)N(Cc2cc(C(F)(F)F)cc(C(F)(F)F)c2)[C@H]1c1ccc(CO)cc1`: the z-score in [1] is -0.0997; in [2] it was -0.872; in [3], 0.771; in [4], 0.384; in assay [5] it was -0.509; in assay [6] it was 1.59. Further, the z-score in [7] was 1.01 (inactive); in assay [8], 0.222; in assay [9], -0.668; in assay [10], 0.545 (inactive); in [11] it was -0.063; in assay [12], -0.0384 (inactive). The z-score in assay [13] is 0.186 (inactive); in assay [15], 0.127 (inactive); in assay [16], 0.429 (inactive); in assay [17] it was 0.534 (inactive); in [18], 1.3 (inactive); in assay [19] it was 0.394. The composite z-score in [14] was 1.03 (inactive); in assay [20], -0.204.

`COc1ccc(C#Cc2ccc3c(c2)[C@]2(C(=O)N3)[C@H](c3ccc(O)cc3)N3[C@H](c4ccccc4)[C@H](c4ccccc4)OC(=O)[C@H]3[C@@H]2C(=O)NC[C@H](O)c2ccccc2)cc1`: the z-score in [1] is -1.1; in assay [2] it was 0.72; in [3], -0.513; in [4], -3; in [5] it was -4.58; in assay [6], -1.8. Besides, the z-score was 1.94 (inactive) in [7]; -1.12 in [8]; -1.3 in [9]; -0.475 (inactive) in assay [10]; -0.689 in assay [11]; 1.81 (inactive) in [12]. The z-score in [13] was -2.56 (inactive); in assay [15], 0.325 (inactive); in assay [16], 2.71 (inactive); in assay [17], 0.106 (inactive); in [18], 0.105 (inactive); in assay [19], -4.1. Also, the composite z-score in assay [14] was -3.64 (inactive); in assay [20], -0.0749.

Turning to `COc1ccc([Si](C)(C)[C@H]2[C@H](CCn3cc([C@H](O)c4ccccc4)nn3)O[C@@]3(C(=O)N(Cc4cccc(N5CCC5=O)c4)c4ccccc43)[C@@H]2C)cc1`, the z-score was 0.692 in [1]; 1.3 in [2]; 1.57 in assay [3]; 0.739 in [4]; -1.32 in assay [5]; 0.906 in assay [6]. Further, the z-score in assay [7] is -0.336 (inactive); in assay [8], -1.15; in [9], -0.948; in assay [10] it was -0.323 (inactive); in assay [11] it was 0.429; in assay [12] it was -1.53 (inactive). Also, the z-score in assay [13] was -0.85 (inactive); in assay [15] it was 1.59 (inactive); in assay [16], -0.101 (inactive); in assay [17], 0.898 (inactive); in assay [18] it was 1.02 (inactive); in assay [19], 0.388. The composite z-score was -1.21 (inactive) in assay [14] and 0.166 in [20].
